For 40 sequences, PBM binding z-score results are on record in the supplement of paper PMC6555819.

For the first assay, the system named is PPARg:RXRa (NR concentration 180 nM, RXRa partner concentration 90 nM). In words: PBM binding z-score (relative to random genomic background probes); higher = stronger binding; sequences stand for … in GC…GCGATTGACAGCGTAGAATGAAGG
The gist of the method:
(§1)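 Antibodies against each partner of ligand-free nuclear receptor dimers (one per run) detected binding on custom Agilent 4×180K protein-binding microarrays after 1 h incubation. The double-stranded probes had 34-nt variable regions carrying direct-repeat seeds, single-nucleotide variants, half-site ablations and random human genomic background sequences. Binding z-scores, from regression-normalized fluorescence, use the random background probes as reference.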
The sequence GCAGACAGGTGAAACGCAGATAACTCAGGGTGGC yielded a PBM binding z-score of 1.04.
AGAATGAGGTTAAGATCACGGAAACAGAATACAT returned a PBM binding z-score of 2.6.
On to ATCGAAAGGTCGTAGGTGAGTATACCCACCCGAA, for which the PBM binding z-score stood at 4.11.
Same read-out and setting: the same measure for CCTATTAGTCGACCATAAGGGCAACCGAAGCTCG: 0.531.
For ACAGACAGGTGATGGAGGTAACTCAGGCTATCAT, the PBM binding z-score came out at 0.789.
Take TCTAGCAGGCCAGAGGGTCACTCCAGAGGTACGG: the PBM binding z-score worked out at 1.19.
Turning to AGAACTAGGGCACGCTGAGTTGATAGCAGAGTAG, the PBM binding z-score is 5.21.
Same read-out and setting: under CGTCAAAGTTCAAGGTAACTTAACAGAAAGCAGC stands 4.23.
For the sequence CCTAGCAGGCCAAACTGGGTCACTCAAGGCTTGA, the PBM binding z-score amounted to 1.74.
Regarding TAAATGAGGTTATAAGATCAGGGAACGTTGCAAA, the PBM binding z-score amounted to 2.1.
Still for that read-out and setting: under CCTACTGGGCCACGAAAGGTCATTAATTCAGTGA stands 4.47; under GCTGCTAGGTCAACTGATGGACAGCTAAAGCTCG, 2.8; under AATCGGAGGACAAAGGTCAGAGCTACGCCAGTGA, 8.17.
Take TCGAGTAGGTTAGTCGGGGCATTCAGCCAACATA: the PBM binding z-score is -0.224.
Sequence TCATATAGGTAAACAGGTGAAATTCCGTAAGTTA came in with a PBM binding z-score of 2.75.
CGAACTAGGTCATCCAGGACAGTGAGTACATTGA returned a PBM binding z-score of 7.45.
The same measure, in the same setting: the same measure for ATACCAAGGTGATCGTGAGGTCGCTGATACTAAC: 0.701; for TCGAGTAGGTTCGTCGGGGCATTCAGCCAACATA: -0.436.
On the same count and under the same terms, under TAGCCTAGGTCAGATAGGGCCAGTATACGCTATA stands 0.726; under CAAACTAGGTCACCGGAAGGTCACAGTCCGCATG, 9.97.
CACACTAGGTCAAGGTCAAAGTCGGTTTGTGCCA showed a PBM binding z-score of 8.74.
Same read-out and setting: under ACTATTAGTTGAGACGAGGGCAACCAATAGGTTG stands 0.647; under ATATGTAGGGTAGCTGGGGTCATTCAGACTAGGC, 5.01; under CCGAGTAGGATATGGGGCATTCAGGCAACGGTGA, 1.26.
ATCGACAGGTCGTGAGGTGAGTATACAGAAAGGC: the PBM binding z-score was found to be 1.15.
In turn, GCGTCTGGGGCATCAGCAGGTTACCATAACTTAA had a PBM binding z-score of 0.169.
CCGACTGGGGCAAGGCTACCATAACGCACAGCCA displayed a PBM binding z-score of 1.08.
Regarding CAAACTAGGTCACCGGTAGGTCAAAGTCCGCATG, the PBM binding z-score is 9.32.
As to TCTTGTAGATCAGCAGTTTAAGAAAGCTGGCCAA, the PBM binding z-score was -0.762.
Regarding CAGCCTAGGTCAGGCCCAGTATAGGAGGAACGTT, the PBM binding z-score is 0.633.
The sequence ATATATAGGTTAGCTGGGGTCATTCAGACTAGGC yielded a PBM binding z-score of 5.62.
Sequence GCTTACGGTTCAAAGGTTATAGCATGAATAGAAT had a PBM binding z-score of 4.71.
Same read-out and setting: under AGAATGAGGTTACCGAAGATCAGGGAAACGCTTG stands 2.86.
On the same count and under the same terms, the same measure for AGAATGAGGTTATCCGTAGATCAGGGAAGAAAGT: 1.63.
In the case of TGAATGAGGTTAAAGATCAGGGAACGTGGCGTCG, the PBM binding z-score is 5.54.
The same measure, in the same setting: under AGAATGAGGGTATTAAGATCAGGGAATTGCGGTC stands 0.403; under CTACCAACGTGAACAAGGTCGTTGATTACTATTC, 0.42.
ACTAGTCGGTCAGCTGAGGTCACACACAATTCGG: the PBM binding z-score stood at 2.51.
CCTTGGAGGACAGAAGGTCAGAGCTGTCCGCTTT yielded a PBM binding z-score of 0.715.
On to TGTCAAGGTTCAAAGGTAACGTAAGTATCCACAC, for which the PBM binding z-score worked out at 6.29.

The next assay has as its system PPARg:RXRa 270nM:90nM, anti-RXR (NR concentration 270 nM, RXRa partner concentration 90 nM). The assay is described as above. The gist of the method:
as §1
In turn, GCAGACAGGTGAAACGCAGATAACTCAGGGTGGC had a PBM binding z-score of -0.0865.
On to AGAATGAGGTTAAGATCACGGAAACAGAATACAT, for which the PBM binding z-score was determined as 2.66.
ATCGAAAGGTCGTAGGTGAGTATACCCACCCGAA: the PBM binding z-score is 4.56.
Sequence CCTATTAGTCGACCATAAGGGCAACCGAAGCTCG came in with a PBM binding z-score of 0.353.
Same read-out and setting: under ACAGACAGGTGATGGAGGTAACTCAGGCTATCAT stands -0.241.
Still for that read-out and setting: under TCTAGCAGGCCAGAGGGTCACTCCAGAGGTACGG stands 2.54; under AGAACTAGGGCACGCTGAGTTGATAGCAGAGTAG, 4.47; under CGTCAAAGTTCAAGGTAACTTAACAGAAAGCAGC, 4.97.
On the same count and under the same terms, under CCTAGCAGGCCAAACTGGGTCACTCAAGGCTTGA stands 2.06; under TAAATGAGGTTATAAGATCAGGGAACGTTGCAAA, 2.73; under CCTACTGGGCCACGAAAGGTCATTAATTCAGTGA, 4.57.
For the sequence GCTGCTAGGTCAACTGATGGACAGCTAAAGCTCG, the PBM binding z-score is 2.99.
AATCGGAGGACAAAGGTCAGAGCTACGCCAGTGA: the PBM binding z-score was determined as 7.23.
Same read-out and setting: the same measure for TCGAGTAGGTTAGTCGGGGCATTCAGCCAACATA: 0.553; for TCATATAGGTAAACAGGTGAAATTCCGTAAGTTA: 3.22.
Turning to CGAACTAGGTCATCCAGGACAGTGAGTACATTGA, the PBM binding z-score was 6.5.
ATACCAAGGTGATCGTGAGGTCGCTGATACTAAC registered a PBM binding z-score of 0.558.
Same read-out and setting: under TCGAGTAGGTTCGTCGGGGCATTCAGCCAACATA stands 0.394; under TAGCCTAGGTCAGATAGGGCCAGTATACGCTATA, 0.567; under CAAACTAGGTCACCGGAAGGTCACAGTCCGCATG, 7.71.
As for CACACTAGGTCAAGGTCAAAGTCGGTTTGTGCCA, the PBM binding z-score was 7.44.
ACTATTAGTTGAGACGAGGGCAACCAATAGGTTG showed a PBM binding z-score of 0.464.
On the same count and under the same terms, the same measure for ATATGTAGGGTAGCTGGGGTCATTCAGACTAGGC: 4.85.
In the case of CCGAGTAGGATATGGGGCATTCAGGCAACGGTGA, the PBM binding z-score was 2.01.
Regarding ATCGACAGGTCGTGAGGTGAGTATACAGAAAGGC, the PBM binding z-score came to 0.86.
Sequence GCGTCTGGGGCATCAGCAGGTTACCATAACTTAA returned a PBM binding z-score of 0.239.
The same measure, in the same setting: the same measure for CCGACTGGGGCAAGGCTACCATAACGCACAGCCA: 0.83; for CAAACTAGGTCACCGGTAGGTCAAAGTCCGCATG: 7.44; for TCTTGTAGATCAGCAGTTTAAGAAAGCTGGCCAA: 1.27.
CAGCCTAGGTCAGGCCCAGTATAGGAGGAACGTT: the PBM binding z-score came to 0.673.
ATATATAGGTTAGCTGGGGTCATTCAGACTAGGC: the PBM binding z-score came out at 5.43.
Consider GCTTACGGTTCAAAGGTTATAGCATGAATAGAAT, for which the PBM binding z-score came out at 5.6.
The sequence AGAATGAGGTTACCGAAGATCAGGGAAACGCTTG showed a PBM binding z-score of 3.26.
AGAATGAGGTTATCCGTAGATCAGGGAAGAAAGT came in with a PBM binding z-score of 2.05.
TGAATGAGGTTAAAGATCAGGGAACGTGGCGTCG came in with a PBM binding z-score of 6.57.
AGAATGAGGGTATTAAGATCAGGGAATTGCGGTC gave a PBM binding z-score of 0.28.
Sequence CTACCAACGTGAACAAGGTCGTTGATTACTATTC displayed a PBM binding z-score of 0.167.
Consider ACTAGTCGGTCAGCTGAGGTCACACACAATTCGG, for which the PBM binding z-score stood at 2.99.
CCTTGGAGGACAGAAGGTCAGAGCTGTCCGCTTT: the PBM binding z-score is 2.34.
With TGTCAAGGTTCAAAGGTAACGTAAGTATCCACAC, the PBM binding z-score stood at 6.26.
